High-throughput results: PubChem, The Scripps Research Institute Molecular Screening Center
Most compounds without a hit are left out; they make up all but 4.8% or so of the library.
SMARCA2 act – SMARCA2 function activation, primary screen; MG213 cells, MMTV-luciferase reporter, dexamethasone, overnight; activation, % at 9.1 µM; 1% of 370,000 active; in the data active means activation above about 7.8%
DAX1 inh-1 – inhibits human nuclear receptor DAX1. inhibition, % at 6.75 µM. 0.99% of 340,000 active. HEK293 Gal4-DAX1 luciferase reporter, luminescence. P51843;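 active means inhibition above the mean over all tested compounds plus 3 SD, cut at about 4.2% in these data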;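 further: inhibition shows as a rise in luminescence from relieved DAX1 repression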
Target sequence (P51843 207-470 limits assumed): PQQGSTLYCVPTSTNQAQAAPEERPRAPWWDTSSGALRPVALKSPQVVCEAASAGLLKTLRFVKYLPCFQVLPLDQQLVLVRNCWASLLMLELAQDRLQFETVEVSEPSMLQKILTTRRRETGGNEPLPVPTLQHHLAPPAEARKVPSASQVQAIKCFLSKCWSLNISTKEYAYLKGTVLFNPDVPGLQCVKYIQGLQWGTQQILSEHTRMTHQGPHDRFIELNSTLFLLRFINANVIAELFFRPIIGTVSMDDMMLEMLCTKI
ssDAF-12 act – activators of S. stercoralis DAF-12 nuclear receptor; 1% of 370,000 active; activation, % at 6.8 µM; AID 652126; HEK293 ssDAF-12/GRIP1 lit1-tk-luc reporter, luminescence; % of 3 µM dafachronic acid response;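 active means activation above the mean over all tested compounds plus 3 SD, cut at about 0.9% in these data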
hcDAF-12 act – H. contortus DAF-12 activation, primary screen; HEK293 hcDAF-12 lit1-tk-luc reporter, luminescence; 0% DMSO, 100% Δ7-dafachronic acid; activation, % at 6.8 µM; 1.4% of 370,000 active; AID 652067;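 active means activation above the mean of all tested compounds plus 3 SD, cut at about 5.5% in these data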
hgDAF-12 ag – activates the H. glycines DAF-12 receptor ligand-binding domain; 1.8% of 370,000 active; HEK293 GAL4-hgDAF12 UAS-luciferase reporter, agonist luminescence; normalized to butyrate control; activation, % at 6.8 µM;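 active means activation above a cutoff set at the mean of all screened compounds plus 3 SD, cut at about 10% in these data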
DAX1 inh-2 – DAX1 (NR0B1) inhibition, primary screen | HEK293T StAR-luciferase reporter, SF-1/DAX-1 repression relief | inhibition, % at 6.8 µM | 1.1% of 370,000 active;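 active means inhibition above the mean over all tested compounds plus 3 SD, cut at about 3.6% in these data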;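 further: higher inhibition means more luminescence from relief of DAX-1 repression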
LXR ag – counter-screen for hcDAF-12 agonists: agonists of human LXR-beta. shares compounds with hcDAF-12 act. HEK293 Gal4-LXR tk-luc reporter, luminescence, 24 h; normalized: DMSO 0%, positive control 100%. activation, % at 6.8 µM. 3,400 tested, under 10 active;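 active means mean percent activation of the reporter above a cutoff set as the average over tested compounds plus their standard deviation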
hcDAF12 ag – confirmation of H. contortus DAF-12 agonists; shares compounds with hcDAF-12 act; HEK293 hcDAF-12 lit1-tk-luc reporter, luminescence; % of Δ7-dafachronic acid response; activation, % at 6.8 µM; 61% of 3,400 active; AID 743032;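 active means mean activation across triplicate tests above the threshold derived from the earlier primary screen, cut at about 5.5% in these data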
Large screens that a line does not name were inactive (follow-up assays come after a bar, where shown).

Cc1ccc(C(=O)Nc2ccccc2C(=O)NC(CC(=O)O)C(=O)O)cc1 (stereo not given)	hcDAF-12 act 7.0 | LXR ag inactive | hcDAF12 ag inactive
CCOC(=O)c1cnc(Nc2nc3ccccc3o2)nc1C	hcDAF-12 act 6.8, hgDAF-12 ag 11, DAX1 inh-2 4.2 | LXR ag inactive | hcDAF12 ag inactive
Brc1ccc(NC2=Nc3ccccc3CC2)cc1	none
COc1ccccc1N1C(=O)c2cccc3c(N(C)CCO)ccc(c23)C1=O	none
CCN(CC)c1ccc(C(=S)NC2CCCCC2)cc1	none
Oc1ccccc1C1NN=C(c2ccccc2)S1 (stereo not given)	ssDAF-12 act 4.2, hcDAF-12 act 20, hgDAF-12 ag 16, DAX1 inh-2 4.1 | LXR ag inactive | hcDAF12 ag 16
CCOC(=O)[C@]12CCC=C1N(Cc1ccc(Cl)cc1Cl)C(=O)[C@H](CC(=O)NCCCOC)C2	none (no result: DAX1 inh-1)
O=C1[C@@H]2Cc3c([nH]c4ccccc34)C(c3ccccc3)N2C(=O)CN1CCO (stereo not given in full)	none
COc1cc2sc3cc(NCc4ccc5c(c4)OCO5)ccc3c(=O)c2cc1OC	none
O=C(CN(C(=O)CCC(=O)Nc1nccs1)c1ccccc1F)NCC1CCCO1 (stereo not given)	none
O=C1/C(=C/Nc2ccc3c(c2)OCO3)CCc2ccccc21	hcDAF-12 act 9.4 | LXR ag inactive | hcDAF12 ag 7.5
COc1ccc(-c2cn3ccccc3n2)cc1OC	ssDAF-12 act 3.1, hcDAF-12 act 13, hgDAF-12 ag 11 | LXR ag inactive | hcDAF12 ag 13
Cn1ccnc1-c1ccc(-c2nccn2C)cc1	none
C[C@@H]1/C=C/CC(=O)N[C@H](c2ccc3ccccc3c2)[C@H](C)/C=C/CC(=O)N[C@@H]1c1ccc2ccccc2c1	hcDAF-12 act 8.7 (no result: DAX1 inh-1) | LXR ag inactive | hcDAF12 ag inactive
CCN(CC)C(=O)N1CCc2ccccc21	hcDAF-12 act 6.7 | LXR ag inactive | hcDAF12 ag inactive
CCN(CC)S(=O)(=O)c1ccc2c(c1)N(CC(=O)Nc1ccc(NC(C)=O)cc1)C(=O)CO2	hcDAF-12 act 6.8 | LXR ag inactive | hcDAF12 ag inactive
O=C(NC(=S)Nc1nc2ccccc2s1)c1cccs1	DAX1 inh-1 5.1, hcDAF-12 act 13 | LXR ag inactive | hcDAF12 ag 17
COC(=O)CC(=O)CSc1nc2c(cc1C#N)CCCCC2	hcDAF-12 act 10, hgDAF-12 ag 11 | LXR ag inactive | hcDAF12 ag inactive
O=C(C1=C(O)C(=O)N(CCN2CCOCC2)C1c1cccc(F)c1)c1cc2ccccc2o1 (stereo not given)	hcDAF-12 act 8.3 | LXR ag inactive | hcDAF12 ag inactive
O=C(O)Cc1sc(Nc2cccc3ccccc23)nc1-c1ccc(Cl)cc1	hcDAF-12 act 6.7 | LXR ag inactive | hcDAF12 ag inactive
COc1ccc(OC)c(NC(=O)C(CC(=O)O)Cc2ccc(Cl)cc2)c1 (stereo not given)	none
COc1ccccc1OCC(=O)Nc1ccc(S(=O)(=O)Nc2nccs2)cc1	none
COc1ccccc1Nc1ncc(-c2cccs2)s1	ssDAF-12 act 1.3, hcDAF-12 act 11 | LXR ag inactive | hcDAF12 ag 15
CCOc1ccc(NC(=O)CSc2nc3c([nH]c4ccccc43)c(=O)n2C)cc1	hcDAF-12 act 9.8 | LXR ag inactive | hcDAF12 ag 6.2
COc1ccc(-c2nc3n(c2C)Cc2ccccc2-3)cc1	ssDAF-12 act 2.2, hcDAF-12 act 9.9, hgDAF-12 ag 12 | LXR ag inactive | hcDAF12 ag 7.5
c1ccc(N2CCN(c3cnccn3)CC2)nc1	none
CCC(=O)NNc1nc2c(F)cccc2s1	hcDAF-12 act 7.0 | LXR ag inactive | hcDAF12 ag inactive
O=C(CSc1ccc2ccccc2n1)c1ccccc1	ssDAF-12 act 1.4, hcDAF-12 act 9.3 | LXR ag inactive | hcDAF12 ag 8.2
